Assay [1] has as its system Wnt5a (protein binding on small-molecule microarray). In words: small molecules binding Wnt5a protein – biophysical, small-molecule microarray, 635/667 nm fluorescence, primary screen (AID 1142).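 Note: fluorescence read at 667 nm with signal to noise per printed feature.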 Particulars: 635 nm fluorescence, higher = more signal.
A short description of assay [2]: ATP-based viability of Huh7 replicon cells – cell-based, CellTiter-Glo luminescence, basal, 48 h, cytotoxicity control for HCV replication inhibitor project, primary screen (AID 1143).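 Note: Huh7 hepatoma cells carrying a hepatitis C replication reporter with no stimulus; test concentration not given here.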 Particulars: higher = more signal, called active from +8 up or from −8 down. (In general: A replicon is a self-replicating genome or part of one, used to study replication in cells.)

The nature of assay [3]: Pseudomonas biofilm growth suppression – PAO1 strain, BacTiter-Glo luminescence, LB-PBS, primary screen (AID 1144). Particulars: P. aeruginosa PAO1 biofilm, 12 h, higher = more signal.
Assay [4] is described as follows: basal CRE-LacZ reporter activity in PC12 – cell-based, unstimulated, primary screen (AID 1145). Particulars: no forskolin, luminescence, 4.5 h, higher = more signal, called active from +8 up or from −8 down.
Assay [5] in a line: forskolin-driven CRE-LacZ activity in PC12 – cell-based, CRE-LacZ reporter, forskolin-stimulated, primary screen (AID 1146).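 Note: PC12 cells with 6xCRE LacZ reporter stimulated by forskolin 10 µM; beta-galactosidase reporter signal reflecting CREB driven transcription.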 Particulars: luminescence, 4.5 h, higher = more signal, called active from +8 up or from −8 down.
For assay [6], the target named is Streptavidin (Streptomyces avidinii) (UniProt P22629). As to the kind of experiment: compounds binding control protein streptavidin – biophysical, small-molecule microarray, 635/667 nm fluorescence, artefact control for SMM compound annotation, primary screen (AID 1147).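 Note: signal reflects streptavidin binding to arrayed compounds as a control protein.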 Particulars: higher = more signal.
Assay [7] in a line: probe aInhba binding on compound microarray – biochemical, small-molecule microarray, 635/667 nm fluorescence, primary screen (AID 1148).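 Note: score merges 667nm spot fluorescence with signal-to-noise for antibody binding to printed compounds.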 Particulars: higher = more signal.
In assay [8] the target is Torsin-1A (Homo sapiens) (UniProt O14656). In words: TOR1A wild-type binding on microarray – cell lysate, small-molecule microarray, lysate, 635/667 nm, primary screen (AID 1149). Particulars: COS7 hTOR1A-WT lysate, 635 nm fluorescence, higher = more signal.
Assay [9] has the same target. As to the kind of experiment: torsin A mutant lysate binding on microarrays – cell lysate, small-molecule microarray, COS7 lysate, 635/667 nm fluorescence, primary screen (AID 1150).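 Note: score pools 667 nm emission and signal to noise measuring lysate protein binding.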 Particulars: COS7 hTOR1A mutant lysate, 635 nm fluorescence, higher = more signal.
In assay [10] the test system is Sonic hedgehog protein (Shh). As to the kind of experiment: Sonic hedgehog microarray binding compounds – biochemical, small-molecule microarray, 635/667 nm fluorescence, primary screen (AID 1151).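 Note: Shh protein binding to compounds spotted on small-molecule microarray slides; score combines spot fluorescence intensity with signal-to-noise across triplicate slides.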 Particulars: 635 nm fluorescence, higher = more signal.
Assay [11] can be described thus: optical density shifts of acrAB sulA E. coli – strain DRC41, OD650, 48 h, E. coli filamentation inducer project, primary screen (AID 1152).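 Note: E. coli MC1000 strain DRC41 lacking acrAB efflux pump and sulA.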 Particulars: higher = more signal, called active from +8 up or from −8 down.
A short description of assay [12]: probe aLefty1 binding on compound microarray – biochemical, small-molecule microarray, 635/667 nm fluorescence, primary screen (AID 1153).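 Note: score merges spot fluorescence with signal-to-noise ratio from the scanned slide images.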 Particulars: higher = more signal.
Assay [13] in a line: plasmodial surface anion channel blockers, osmotic lysis – cell-based, P. falciparum Indochina, OD700, 1 h, primary screen (AID 1154). Particulars: P. falciparum Indochina infected RBC osmotic lysis, higher = more signal, called active from +8 up or from −8 down.
Assay [14] is described as follows: plasmodial surface anion channel blockers, osmotic lysis – cell-based, P. falciparum Indochina, OD700, 2 h, primary screen (AID 1155).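 Note: lysis reports solute entry through the parasite surface anion channel PSAC.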 Particulars: P. falciparum Indochina infected erythrocytes, higher = more signal, called active from +8 up or from −8 down.
The nature of assay [15]: changes in parasitized red cell lysis, either direction – P. falciparum Indochina, OD700, 3 h, PSAC antagonist project, primary screen (AID 1156). Particulars: P. falciparum-infected erythrocytes, osmotic lysis, higher = more signal, called active from +8 up or from −8 down.
Assay [16] is described as follows: plasmodial surface anion channel blockers, osmotic lysis – cell-based, P. falciparum Indochina, OD700, 18 h, primary screen (AID 1157). Particulars: P. falciparum Indochina infected erythrocytes, osmotic lysis OD700, 18 h; higher = more signal, called active from +8 up or from −8 down.
A short description of assay [17]: S6 kinase pathway phospho-S6 level changes – cell-based, A549, cytoblot, luminescence, serum-stimulated, primary screen (AID 1158).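 Note: serum-stimulated A549 lung adenocarcinoma cells; signal is phosphorylated S6 detected by cytoblot immunostaining with HRP secondary.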 Particulars: 5 h, higher = more signal.
Assay [18] deals with NADPH oxidase 2 (Homo sapiens) (UniProt P04839). In words: compounds shifting NOX2 Amplex Red fluorescence – cell-based, HEK293-NOX2, PMA-stimulated, NOX inhibitor project, primary screen (AID 1159). Note: test concentration not given here. Particulars: 45 min, higher = more signal, called active from +8 up or from −8 down.
In assay [19] the target is NADPH oxidase 4 (Homo sapiens) (UniProt Q9NPH5). In words: compounds shifting NOX4 Amplex Red fluorescence – cell-based, HEK293-NOX4, tetracycline-induced, NOX inhibitor project, primary screen (AID 1160). Particulars: HEK293-NOX4, Amplex Red H2O2 fluorescence, 45 min; higher = more signal, called active from +8 up or from −8 down.
Assay [20] has as its target NADPH oxidase 5 (Homo sapiens) (UniProt Q96PH1). In words: compounds shifting NOX5 Amplex Red fluorescence – cell-based, HEK293-NOX5, NOX inhibitor project, primary screen (AID 1161). Particulars: HEK293-NOX5, ionomycin, 45 min, higher = more signal.

Four compounds from PubChem BioAssay can be followed below.

Activity calls are given as the source filed them. Unless noted, the rule behind the calls is not given here.

Chain of Torsin-1A (Homo sapiens) (O14656 whole entry, looked up): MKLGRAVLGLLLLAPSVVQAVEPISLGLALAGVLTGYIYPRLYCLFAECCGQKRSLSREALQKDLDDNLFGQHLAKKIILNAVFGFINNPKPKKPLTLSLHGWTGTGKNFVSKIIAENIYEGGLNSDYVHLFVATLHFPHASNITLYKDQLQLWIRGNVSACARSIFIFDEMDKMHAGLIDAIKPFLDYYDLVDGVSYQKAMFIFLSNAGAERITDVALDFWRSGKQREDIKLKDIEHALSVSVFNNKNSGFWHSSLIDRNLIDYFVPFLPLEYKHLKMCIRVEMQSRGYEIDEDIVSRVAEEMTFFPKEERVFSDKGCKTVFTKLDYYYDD
Chain of NADPH oxidase 5 (Homo sapiens) (Q96PH1 whole entry, looked up): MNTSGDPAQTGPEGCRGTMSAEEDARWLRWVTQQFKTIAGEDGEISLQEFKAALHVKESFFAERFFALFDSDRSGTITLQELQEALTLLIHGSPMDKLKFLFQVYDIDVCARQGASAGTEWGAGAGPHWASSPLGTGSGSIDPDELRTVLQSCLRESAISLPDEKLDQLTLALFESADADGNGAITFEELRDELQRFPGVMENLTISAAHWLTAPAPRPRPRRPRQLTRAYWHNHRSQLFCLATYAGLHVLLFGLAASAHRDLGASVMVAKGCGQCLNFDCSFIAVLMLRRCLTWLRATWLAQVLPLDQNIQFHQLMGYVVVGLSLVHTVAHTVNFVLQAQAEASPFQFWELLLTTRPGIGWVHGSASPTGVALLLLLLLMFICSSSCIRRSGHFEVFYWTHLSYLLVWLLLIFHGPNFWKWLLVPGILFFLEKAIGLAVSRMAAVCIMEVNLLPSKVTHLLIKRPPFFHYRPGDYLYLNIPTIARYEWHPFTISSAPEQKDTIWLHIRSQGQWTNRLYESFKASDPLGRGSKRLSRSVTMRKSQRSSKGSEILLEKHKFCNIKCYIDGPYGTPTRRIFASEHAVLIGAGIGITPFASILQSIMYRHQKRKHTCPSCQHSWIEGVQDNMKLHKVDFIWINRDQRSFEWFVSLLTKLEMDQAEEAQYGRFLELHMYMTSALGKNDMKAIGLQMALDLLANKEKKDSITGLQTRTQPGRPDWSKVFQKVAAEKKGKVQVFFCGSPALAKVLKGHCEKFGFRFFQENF
Chain of NADPH oxidase 4 (Homo sapiens) (Q9NPH5 whole entry, looked up): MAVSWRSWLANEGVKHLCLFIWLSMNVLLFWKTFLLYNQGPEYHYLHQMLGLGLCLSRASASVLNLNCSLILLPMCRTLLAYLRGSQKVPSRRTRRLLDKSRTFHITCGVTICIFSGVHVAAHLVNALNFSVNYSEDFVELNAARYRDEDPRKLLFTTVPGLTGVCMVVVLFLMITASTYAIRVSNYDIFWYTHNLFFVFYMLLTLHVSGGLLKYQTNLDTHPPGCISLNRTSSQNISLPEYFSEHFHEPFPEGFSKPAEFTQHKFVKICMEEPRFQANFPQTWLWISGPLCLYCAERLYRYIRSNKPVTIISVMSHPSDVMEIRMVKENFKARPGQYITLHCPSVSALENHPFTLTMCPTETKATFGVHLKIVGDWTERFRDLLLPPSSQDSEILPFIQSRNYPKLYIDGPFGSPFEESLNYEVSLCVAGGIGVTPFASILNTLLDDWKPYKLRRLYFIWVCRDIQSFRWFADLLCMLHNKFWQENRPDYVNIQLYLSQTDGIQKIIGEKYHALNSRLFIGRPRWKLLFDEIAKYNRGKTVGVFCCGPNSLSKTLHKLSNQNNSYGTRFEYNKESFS
Chain of NADPH oxidase 2 (Homo sapiens) (P04839 whole entry, looked up): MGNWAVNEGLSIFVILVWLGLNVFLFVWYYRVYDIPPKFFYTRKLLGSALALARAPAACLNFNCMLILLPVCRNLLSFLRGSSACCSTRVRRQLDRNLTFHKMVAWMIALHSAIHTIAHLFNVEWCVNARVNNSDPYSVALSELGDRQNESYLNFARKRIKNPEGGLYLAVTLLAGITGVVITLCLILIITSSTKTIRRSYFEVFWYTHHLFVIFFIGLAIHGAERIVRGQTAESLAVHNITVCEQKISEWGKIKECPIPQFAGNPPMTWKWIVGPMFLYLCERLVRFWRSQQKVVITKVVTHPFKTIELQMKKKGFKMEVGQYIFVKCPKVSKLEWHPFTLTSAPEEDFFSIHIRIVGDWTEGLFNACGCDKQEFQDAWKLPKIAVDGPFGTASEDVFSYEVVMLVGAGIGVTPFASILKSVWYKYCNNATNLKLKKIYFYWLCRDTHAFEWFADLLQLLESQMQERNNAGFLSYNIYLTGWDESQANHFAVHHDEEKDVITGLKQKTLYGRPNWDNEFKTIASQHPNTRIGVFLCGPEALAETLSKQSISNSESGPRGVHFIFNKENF
Chain of Streptavidin (Streptomyces avidinii) (P22629 whole entry, looked up): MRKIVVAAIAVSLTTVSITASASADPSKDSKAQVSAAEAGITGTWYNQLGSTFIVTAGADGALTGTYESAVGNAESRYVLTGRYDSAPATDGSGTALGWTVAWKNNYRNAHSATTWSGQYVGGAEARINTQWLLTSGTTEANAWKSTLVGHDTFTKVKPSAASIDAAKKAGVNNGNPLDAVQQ

Take `C=CC[C@H](O)c1ccc(O)c2ccccc12`: the composite z-score is 0.188 in [1]; 0.881 in [6]; -0.101 in assay [7]; 0.172 in the assay with Torsin-1A (Homo sapiens) [8]; 0.46 in the assay with Torsin-1A (Homo sapiens) [9]; 1.96 in [10]. This compound also yielded a composite z-score in [12] of -0.0163. For the same compound, the z-score was 0.273 (inactive) in assay [2]; -0.725 (inactive) in assay [3]; 6.45 (inactive) in [4]; 1.82 (inactive) in [5]; 0.675 (inactive) in assay [11]; 1.28 (inactive) in [13]. Also, the z-score in [14] was 0.439 (inactive); in assay [15], 0.168 (inactive); in assay [16], 0.45 (inactive); in assay [17], -0.323; in assay [18] it was -5.36 (inactive); in [19] it was -1.98 (inactive). The z-score in assay [20] turned out to be 1.42.

Regarding `N#Cc1ccc(NN2C(C(O)c3ccc(B(O)O)cc3)C=CC3CN(c4ccccc4)C(=O)C32)cc1` (stereo not given), the composite z-score is -0.465 in assay [1]; 0.287 in assay [6]; -0.128 in [7]; -0.0754 with Torsin-1A (Homo sapiens) [8]; 0.103 with Torsin-1A (Homo sapiens) [9]; -0.944 in [10]. The compound also displayed a composite z-score in assay [12] of 0.521. The z-score is -0.0138 (inactive) in [2]; -0.454 (inactive) in [3]; -0.898 (inactive) in assay [4]; -0.758 (inactive) in assay [5]; 1.18 (inactive) in assay [11]; 24.4 (active) in assay [13]. For the same compound, the z-score in assay [14] was 10.6 (active); in assay [15], 3.76 (inactive); in assay [16] it was 2.54 (inactive); in [17], -0.882; in assay [18], -2.63 (inactive); in [19], -6.25 (inactive). In assay [20], the z-score was -4.31.

As for `COCCOC(=O)N1C(=O)[C@@]2(c3ccccc31)[C@H](C(=O)Nc1nc3ccccc3s1)[C@H]1C(=O)O[C@H](c3ccccc3)[C@H](c3ccccc3)N1[C@@H]2c1ccccc1OCCO`, the composite z-score in assay [1] amounted to 0.0847; in assay [6], 1.39; in assay [7] it was 0.379; in the assay with Torsin-1A (Homo sapiens) [8], 0.282; with Torsin-1A (Homo sapiens) [9], 0.781; in assay [10] it was 0.733. Besides, in assay [12], the composite z-score amounted to 0.941. For the same compound, the z-score in [2] is -3.65 (inactive); in assay [3] it was -0.457 (inactive); in [4], -0.207 (inactive); in [5], -0.144 (inactive); in assay [11] it was 0.253 (inactive); in assay [13], 4.98 (inactive). The z-score in assay [14] is 2.57 (inactive); in assay [15] it was 0.0618 (inactive); in [16], 1.95 (inactive); in assay [17], -0.0149; in assay [18], 1.91 (inactive); in [19] it was -0.601 (inactive). Further, in assay [20], the z-score amounted to 1.17.

Regarding `C=CCNC(=O)[C@@H]1[C@H]2C(=O)O[C@H](c3ccccc3)[C@H](c3ccccc3)N2[C@H](c2ccc(OCCO)cc2)[C@@]12C(=O)Nc1ccc(C#CC3=CCCCC3)cc12`, the composite z-score in [1] stood at 0.257; in [6], 1.06; in [7], 0.0502; with Torsin-1A (Homo sapiens) [8] it was 0.707; in the assay with Torsin-1A (Homo sapiens) [9], 0.531; in [10], 1.66. Also, the composite z-score in [12] was -0.21. Also, the z-score in assay [2] is -4.25 (inactive); in assay [3], -0.188 (inactive); in assay [4], 0.299 (inactive); in assay [5] it was -0.0321 (inactive); in assay [11], -0.874 (inactive); in assay [13], 2.81 (inactive). Further, the z-score in assay [14] was 1.98 (inactive); in assay [15] it was -0.306 (inactive); in assay [16], 1.87 (inactive); in assay [17] it was -0.474; in [18], 1.38 (inactive); in assay [19], -0.894 (inactive). Further, the z-score in assay [20] stood at 1.56.
